# From the supplement of paper PMC4466140
# Legend:
# Assay in all cases: SPOT peptide array binding signal intensity (averaged, normalized) (arbitrary units (background-subtracted, floor 0; scale differs between SH3 domains)); higher = stronger binding of the SH3 domain to the peptide
# AgAbp1 = molecular target: AgAbp1
# How it was run: (§1)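 Binding signal refers to normalized, background-subtracted spot intensity averaged over replicates, expressed in arbitrary units that differ between domains. GST-fused SH3 domains from four yeast species were incubated at 10 μg/ml overnight at 4°C on cellulose membranes of synthetic 15-mer peptides with cysteines replaced by serines. Bound protein was detected with anti-GST antibody, an HRP anti-mouse secondary and luminol, and quantified with Genespotter.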
# AgBbc1 = molecular target: AgBbc1
# How it was run: as §1
# AgBem1-D1 = molecular target: AgBem1-D1
# How it was run: as §1
# AgBzz1-D1 = molecular target: AgBzz1-D1
# How it was run: as §1
# AgBzz1-D2 = molecular target: AgBzz1-D2
# How it was run: as §1
# AgCyk3 = molecular target: AgCyk3
# How it was run: as §1
# AgFus1 = molecular target: AgFus1
# How it was run: as §1
# AgHof1 = molecular target: AgHof1
# How it was run: as §1
# AgHse1 = molecular target: AgHse1
# How it was run: as §1
# AgLsb1 = molecular target: AgLsb1
# How it was run: as §1
# AgLsb4 = molecular target: AgLsb4
# How it was run: as §1
# AgMyo5 = molecular target: AgMyo5
# How it was run: as §1
# AgNbp2 = molecular target: AgNbp2
# How it was run: as §1
# AgRvs167 = molecular target: AgRvs167
# How it was run: as §1
# AgSho1 = molecular target: AgSho1
# How it was run: as §1
# AgSla1-D1-D2 = molecular target: AgSla1-D1-D2
# How it was run: as §1
# AgSla1-D3 = molecular target: AgSla1-D3
# How it was run: as §1
# CaAbp1-D1 = molecular target: CaAbp1-D1
# How it was run: as §1
# CaAbp1-D2 = molecular target: CaAbp1-D2
# How it was run: as §1
# CaBbc1 = molecular target: CaBbc1
# How it was run: as §1
# CaBem1-D1 = molecular target: CaBem1-D1
# How it was run: as §1
# CaBzz1-D1 = molecular target: CaBzz1-D1
# How it was run: as §1
# CaBzz1-D2 = molecular target: CaBzz1-D2
# How it was run: as §1
# CaCyk3 = molecular target: CaCyk3
# How it was run: as §1
# CaFus1 = molecular target: CaFus1
# How it was run: as §1
# CaHof1 = molecular target: CaHof1
# How it was run: as §1
# CaHse1 = molecular target: CaHse1
# How it was run: as §1
# CaLsb1 = molecular target: CaLsb1
# How it was run: as §1
# CaLsb4 = molecular target: CaLsb4
# How it was run: as §1
# CaMyo5 = molecular target: CaMyo5
# How it was run: as §1
# CaNbp2 = molecular target: CaNbp2
# How it was run: as §1
# CaRvs167 = molecular target: CaRvs167
# How it was run: as §1
# CaRvs167-3 = molecular target: CaRvs167-3
# How it was run: as §1
# CaSho1 = molecular target: CaSho1
# How it was run: as §1
# CaSla1-D1-D2 = molecular target: CaSla1-D1-D2
# How it was run: as §1
# CaSla1-D3 = molecular target: CaSla1-D3
# How it was run: as §1
# ScAbp1 = molecular target: ScAbp1
# How it was run: as §1
# ScBbc1 = molecular target: ScBbc1
# How it was run: as §1
# ScBem1-D1 = molecular target: ScBem1-D1
# How it was run: as §1
# ScBzz1-D1 = molecular target: ScBzz1-D1
# How it was run: as §1
# ScBzz1-D2 = molecular target: ScBzz1-D2
# How it was run: as §1
# ScCyk3 = molecular target: ScCyk3
# How it was run: as §1
# ScFus1 = molecular target: ScFus1
# How it was run: as §1
# ScHof1 = molecular target: ScHof1
# How it was run: as §1
# ScHse1 = molecular target: ScHse1
# How it was run: as §1
# ScLsb1 = molecular target: ScLsb1
# How it was run: as §1
# ScLsb2 = molecular target: ScLsb2
# How it was run: as §1
# ScLsb3 = molecular target: ScLsb3
# How it was run: as §1
# ScLsb4 = molecular target: ScLsb4
# How it was run: as §1
# ScMyo3 = molecular target: ScMyo3
# How it was run: as §1
# ScMyo5 = molecular target: ScMyo5
# How it was run: as §1
# ScNbp2 = molecular target: ScNbp2
# How it was run: as §1
# ScPex13 = molecular target: ScPex13
# How it was run: as §1
# ScRvs167 = molecular target: ScRvs167
# How it was run: as §1
# ScSho1 = molecular target: ScSho1
# How it was run: as §1
# ScSla1-D1-D2 = molecular target: ScSla1-D1-D2
# How it was run: as §1
# ScSla1-D3 = molecular target: ScSla1-D3
# How it was run: as §1
# SpAbp1-D1 = molecular target: SpAbp1-D1
# How it was run: as §1
# SpBbc1 = molecular target: SpBbc1
# How it was run: as §1
# SpBzz1-D1 = molecular target: SpBzz1-D1
# How it was run: as §1
# SpBzz1-D2 = molecular target: SpBzz1-D2
# How it was run: as §1
# SpCyk3 = molecular target: SpCyk3
# How it was run: as §1
# SpHof1 = molecular target: SpHof1
# How it was run: as §1
# SpHof1-2 = molecular target: SpHof1-2
# How it was run: as §1
# SpHof1-3 = molecular target: SpHof1-3
# How it was run: as §1
# SpHse1 = molecular target: SpHse1
# How it was run: as §1
# SpLsb1 = molecular target: SpLsb1
# How it was run: as §1
# SpLsb4 = molecular target: SpLsb4
# How it was run: as §1
# SpMyo1 = molecular target: SpMyo1
# How it was run: as §1
# SpNbp2 = molecular target: SpNbp2
# How it was run: as §1
# SpPex13 = molecular target: SpPex13
# How it was run: as §1
# SpRvs167 = molecular target: SpRvs167
# How it was run: as §1
# SpSla1-D1-D2 = molecular target: SpSla1-D1-D2
# How it was run: as §1
# SpSla1-D3 = molecular target: SpSla1-D3
# How it was run: as §1
binder,measurement,setting,value
VQPTAAPATPPRHIS,SPOT peptide array binding signal intensity,AgAbp1,≤ 0
same,SPOT peptide array binding signal intensity,AgBbc1,≤ 0
same,SPOT peptide array binding signal intensity,AgBem1-D1,≤ 0
same,SPOT peptide array binding signal intensity,AgBzz1-D1,≤ 0
same,SPOT peptide array binding signal intensity,AgBzz1-D2,≤ 0
same,SPOT peptide array binding signal intensity,AgCyk3,≤ 0
same,SPOT peptide array binding signal intensity,AgFus1,≤ 0
same,SPOT peptide array binding signal intensity,AgHof1,≤ 0
same,SPOT peptide array binding signal intensity,AgHse1,5.5
same,SPOT peptide array binding signal intensity,AgLsb1,8
same,SPOT peptide array binding signal intensity,AgLsb4,964
same,SPOT peptide array binding signal intensity,AgMyo5,≤ 0
same,SPOT peptide array binding signal intensity,AgNbp2,≤ 0
same,SPOT peptide array binding signal intensity,AgRvs167,43.6
same,SPOT peptide array binding signal intensity,AgSho1,≤ 0
same,SPOT peptide array binding signal intensity,AgSla1-D1-D2,≤ 0
same,SPOT peptide array binding signal intensity,AgSla1-D3,≤ 0
same,SPOT peptide array binding signal intensity,CaAbp1-D1,≤ 0
same,SPOT peptide array binding signal intensity,CaAbp1-D2,≤ 0
same,SPOT peptide array binding signal intensity,CaBbc1,78.6
same,SPOT peptide array binding signal intensity,CaBem1-D1,5
same,SPOT peptide array binding signal intensity,CaBzz1-D1,≤ 0
same,SPOT peptide array binding signal intensity,CaBzz1-D2,≤ 0
same,SPOT peptide array binding signal intensity,CaCyk3,≤ 0
same,SPOT peptide array binding signal intensity,CaFus1,≤ 0
same,SPOT peptide array binding signal intensity,CaHof1,≤ 0
same,SPOT peptide array binding signal intensity,CaHse1,5.25
same,SPOT peptide array binding signal intensity,CaLsb1,≤ 0
same,SPOT peptide array binding signal intensity,CaLsb4,2000
same,SPOT peptide array binding signal intensity,CaMyo5,≤ 0
same,SPOT peptide array binding signal intensity,CaNbp2,≤ 0
same,SPOT peptide array binding signal intensity,CaRvs167,462
same,SPOT peptide array binding signal intensity,CaRvs167-3,≤ 0
same,SPOT peptide array binding signal intensity,CaSho1,≤ 0
same,SPOT peptide array binding signal intensity,CaSla1-D1-D2,≤ 0
same,SPOT peptide array binding signal intensity,CaSla1-D3,≤ 0
same,SPOT peptide array binding signal intensity,ScAbp1,≤ 0
same,SPOT peptide array binding signal intensity,ScBbc1,1.75
same,SPOT peptide array binding signal intensity,ScBem1-D1,≤ 0
same,SPOT peptide array binding signal intensity,ScBzz1-D1,≤ 0
same,SPOT peptide array binding signal intensity,ScBzz1-D2,≤ 0
same,SPOT peptide array binding signal intensity,ScCyk3,≤ 0
same,SPOT peptide array binding signal intensity,ScFus1,≤ 0
same,SPOT peptide array binding signal intensity,ScHof1,0.5
same,SPOT peptide array binding signal intensity,ScHse1,≤ 0
same,SPOT peptide array binding signal intensity,ScLsb1,14.5
same,SPOT peptide array binding signal intensity,ScLsb2,≤ 0
same,SPOT peptide array binding signal intensity,ScLsb3,6740
same,SPOT peptide array binding signal intensity,ScLsb4,1970
same,SPOT peptide array binding signal intensity,ScMyo3,≤ 0
same,SPOT peptide array binding signal intensity,ScMyo5,≤ 0
same,SPOT peptide array binding signal intensity,ScNbp2,≤ 0
same,SPOT peptide array binding signal intensity,ScPex13,4
same,SPOT peptide array binding signal intensity,ScRvs167,1040
same,SPOT peptide array binding signal intensity,ScSho1,4.75
same,SPOT peptide array binding signal intensity,ScSla1-D1-D2,≤ 0
same,SPOT peptide array binding signal intensity,ScSla1-D3,≤ 0
same,SPOT peptide array binding signal intensity,SpAbp1-D1,≤ 0
same,SPOT peptide array binding signal intensity,SpBbc1,≤ 0
same,SPOT peptide array binding signal intensity,SpBzz1-D1,≤ 0
same,SPOT peptide array binding signal intensity,SpBzz1-D2,≤ 0
same,SPOT peptide array binding signal intensity,SpCyk3,≤ 0
same,SPOT peptide array binding signal intensity,SpHof1,0.5
same,SPOT peptide array binding signal intensity,SpHof1-2,0.25
same,SPOT peptide array binding signal intensity,SpHof1-3,15
same,SPOT peptide array binding signal intensity,SpHse1,≤ 0
same,SPOT peptide array binding signal intensity,SpLsb1,2
same,SPOT peptide array binding signal intensity,SpLsb4,4010
same,SPOT peptide array binding signal intensity,SpMyo1,≤ 0
same,SPOT peptide array binding signal intensity,SpNbp2,≤ 0
same,SPOT peptide array binding signal intensity,SpPex13,≤ 0
same,SPOT peptide array binding signal intensity,SpRvs167,1620
same,SPOT peptide array binding signal intensity,SpSla1-D1-D2,0.5
same,SPOT peptide array binding signal intensity,SpSla1-D3,≤ 0
SSSSSPPPLPTRRDH,SPOT peptide array binding signal intensity,AgAbp1,≤ 0
same,SPOT peptide array binding signal intensity,AgBbc1,364
same,SPOT peptide array binding signal intensity,AgBem1-D1,2
same,SPOT peptide array binding signal intensity,AgBzz1-D1,26
same,SPOT peptide array binding signal intensity,AgBzz1-D2,19.5
same,SPOT peptide array binding signal intensity,AgCyk3,1.5
same,SPOT peptide array binding signal intensity,AgFus1,15.5
same,SPOT peptide array binding signal intensity,AgHof1,59
same,SPOT peptide array binding signal intensity,AgHse1,18.5
same,SPOT peptide array binding signal intensity,AgLsb1,180
same,SPOT peptide array binding signal intensity,AgLsb4,6800
same,SPOT peptide array binding signal intensity,AgMyo5,586
same,SPOT peptide array binding signal intensity,AgNbp2,16
same,SPOT peptide array binding signal intensity,AgRvs167,627
same,SPOT peptide array binding signal intensity,AgSho1,19
same,SPOT peptide array binding signal intensity,AgSla1-D1-D2,≤ 0
same,SPOT peptide array binding signal intensity,AgSla1-D3,≤ 0
same,SPOT peptide array binding signal intensity,CaAbp1-D1,7.5
same,SPOT peptide array binding signal intensity,CaAbp1-D2,≤ 0
same,SPOT peptide array binding signal intensity,CaBbc1,378
same,SPOT peptide array binding signal intensity,CaBem1-D1,4
same,SPOT peptide array binding signal intensity,CaBzz1-D1,139
same,SPOT peptide array binding signal intensity,CaBzz1-D2,≤ 0
same,SPOT peptide array binding signal intensity,CaCyk3,2
same,SPOT peptide array binding signal intensity,CaFus1,26
same,SPOT peptide array binding signal intensity,CaHof1,24.5
same,SPOT peptide array binding signal intensity,CaHse1,114
same,SPOT peptide array binding signal intensity,CaLsb1,19.5
same,SPOT peptide array binding signal intensity,CaLsb4,8630
same,SPOT peptide array binding signal intensity,CaMyo5,6.5
